# From ChEMBL document CHEMBL4513216, “Probing the Open Global Health Chemical Diversity Library for Multistage-Active Starting Points for Next-Generation Antimalarials” (ACS Infect Dis, 2020)
# In all, about 65,000 compounds went through this assay and about 2,100 (3.2%) showed an effect of 50% or more. The median lay at about -52%. Many of the other results were omitted from the sample, so strong results are more common in it than they were.
# Tested on: Plasmodium falciparum
# Assay: Screen against P. falciparum Asexual Blood Stage (ABS), at 5uM
# Assay type: functional, Dd2
# Settings: tested at 5 uM
row,Compound,INHIBITION [%]
1,CN(C)c1nccc(N2CCO[C@H]3CN(Cc4nccn4C)C[C@H]32)n1,-73.7
2,O=C(NCCO)NCC(c1ccccc1)N1CCc2sccc2C1 (stereo not given),-6.62
3,Fc1ccc(-c2cnc(CN3CCn4c(nnc4C4CC4)C3)o2)cc1,53.1
4,CN1CC2(CCN(Cc3ccoc3)CC2)COc2ccccc2S1(=O)=O,61.9
5,O=C1CCCCCN1Cc1ncnn1Cc1c(F)cccc1Cl,-29.5
6,Fc1cccc(N2C[C@H]3CCN(c4cccnc4)C[C@H]3C2)c1,13.9
7,c1cnnc(N2CCCC2CNCc2nc(-c3ccco3)no2)c1 (stereo not given),50.5
8,Cc1cccc(N2CCN(C(=O)Nc3cnn(CC(N)=O)c3)CC2)c1,-67.3
9,COCC1CC2(CCN(C(=O)c3ccco3)CC2)CN1C(C)C (stereo not given),24.5
10,Cc1cnc(NCc2csc(C(C)C)n2)nc1-c1cnn(C)c1,-52.9
11,Cc1ccc(Oc2c(F)cccc2OC[C@@H](N)CC(C)C)cc1,65.9
12,O=C(C(CNCc1cccc(O)c1)c1ccccc1)N1CCOCC1 (stereo not given),-52.6
13,NC(=O)C1CCN(C(=O)NCc2cccnc2OCC(F)(F)F)C1 (stereo not given),-75.2
14,Cc1ccccc1C(C(=O)NCCSC(C)C)N(C)C (stereo not given),50.3
15,COCC1c2c(cnn2C)CCN1C(=O)c1cscn1 (stereo not given),-109
16,O=C(c1ccco1)N1CCCC2(CCN(c3nncs3)C2)C1 (stereo not given),-157
17,Cc1n[nH]cc1CNC1CCN(c2ccc(F)cc2)CC1,-38.1
18,Cn1ccnc1CN1CCCCC1c1nc(-c2ccccc2)no1 (stereo not given),-149
19,CSc1nccc(N2CCC(NCCN3CCOCC3)CC2)n1,-47.4
20,Cc1nn(C)c2nc(N(Cc3cnn(C)c3)C3CCCCC3)sc12,60
21,Cc1ncc(CN2CCC(CNS(=O)(=O)C3CC3)C2)cn1 (stereo not given),-131
22,O=C(CCn1cccn1)NCCOc1ncc(Cl)cc1Cl,18.7
23,O=C(CN1CCOC(Cn2cccn2)C1)NCc1ccco1 (stereo not given),-88.2
24,CC(NC(=O)NCCCc1n[nH]c(N)c1C#N)c1cccc(Cl)c1 (stereo not given),0.414
25,CCCn1ncc(CN2C[C@@H]3CCCN3C[C@H]2CCSC)c1C,-62.1
26,CCCc1cc(C(=O)NC(COC)c2ccnn2C)no1 (stereo not given),4.52
27,CC(Cn1cccn1)NCc1cnc(N2CCCC2)nc1 (stereo not given),-141
28,CCC(=O)Nc1ccc2c(c1)C1(CCOCC1)CN2CCOC,-59.9
29,Cc1cnn(C2CCCN(C(=O)c3cccc4c3OCO4)C2)c1 (stereo not given),-116
30,Cc1c[nH]c(CN2CCOC(c3ccc(Cl)cc3)C2)c(C)c1=O (stereo not given),-11.4
